From PubChem BioAssay (NCI)
Compounds without any hit were thinned out: in the full panel of roughly 83,000, 20% have a hit.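 Treatment: one concentration, 48 hours, 96-well format. Scoring: percent growth, with anything below 10 considered active.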 Values without a mark were called inactive. Activity calls are given as the source filed them.

Tests used:
Assay in all cases: NCI-60 one-dose screen, 48 h (100 = growth as untreated, 0 = no growth, -100 = all killed)
Settings in all cases: 10 µM unless noted
[1] = tested on: DU-145 prostate
[2] = tested on: K-562 leukemia
[3] = tested on: MALME-3M melanoma
[4] = tested on: MDA-MB-231 breast
[5] = tested on: RXF 393 renal
[6] = tested on: SF-268 CNS
[7] = tested on: SF-295 CNS
[8] = tested on: SF-539 CNS
[9] = tested on: UACC-257 melanoma
[10] = tested on: M14 melanoma
[11] = tested on: HCT-15 colon
[12] = tested on: HT29 colon
[13] = tested on: SNB-75 CNS
[14] = tested on: SNB-19 CNS
[15] = tested on: U251 CNS
[16] = tested on: SK-MEL-5 melanoma
[17] = tested on: UACC-62 melanoma
[18] = tested on: LOX IMVI melanoma
[19] = tested on: SK-MEL-28 melanoma

COc1ccc(-c2ccc3c(c2)sc2nc(-c4ccc(F)cc4)cn23)cc1
growth [1]: 60.3%
growth [2]: 76.6%
growth [3]: 101%
growth [4]: 93.5%
growth [5]: 98.8%
growth [6]: 110%
growth [7]: 32.5%
growth [8]: 100%
growth [9]: 80.9%
growth [10]: 98%
growth [11]: 74.9%
growth [12]: 82.8%
growth [13]: 98.9%
growth [14]: 103%
growth [15]: 83.3%
growth [16]: 33.1%
growth [17]: 65%
growth [18]: 102%
growth [19]: 105%

COc1cccc(-c2nn(-c3ccccc3)cc2-c2ccnc(NCCCNC(=O)c3cccc(C(F)(F)F)c3)c2)c1
growth [1]: 52.3%
growth [2]: 18%
growth [3]: 9.81% (active)
growth [4]: 23.6%
growth [5]: 36%
growth [6]: 57.4%
growth [7]: 27.3%
growth [8]: 30.6%
growth [9]: 12.1%
growth [10]: 28.2%
growth [11]: 21%
growth [12]: 8.77% (active)
growth [13]: 58.6%
growth [14]: 45.3%
growth [15]: 24.7%
growth [16]: -64.4% (active)
growth [17]: 23.9%
growth [18]: 28%
growth [19]: 50.3%

O=C(c1ccccc1)c1c(/C=C/c2ccccc2)nc2ccccc2c1/C=C/c1ccc(Br)cc1
growth [1]: 105%
growth [2]: 97.3%
growth [3]: 106%
growth [4]: 100%
growth [5]: 104%
growth [6]: 91.6%
growth [7]: 101%
growth [8]: 106%
growth [9]: 99.8%
growth [10]: 96.8%
growth [11]: 108%
growth [12]: 102%
growth [13]: 83.1%
growth [14]: 88.9%
growth [15]: 95.9%
growth [16]: 101%
growth [17]: 82%
growth [18]: 90.6%
growth [19]: 108%

N#Cc1nc2c(S(=O)(=O)c3ccc(Cl)cc3)c(N)n(Nc3cccc(Cl)c3)c2nc1C#N
growth [1]: 16.2%
growth [2]: 25.9%
growth [3]: 25.3%
growth [4]: 58.8%
growth [5]: 46.3%
growth [6]: 53.8%
growth [7]: 48.9%
growth [8]: 38.9%
growth [9]: 47.9%
growth [10]: 79%
growth [11]: 91.2%
growth [12]: 69.5%
growth [13]: 55.9%
growth [14]: 64.6%
growth [15]: 40%
growth [16]: 42.8%
growth [17]: 49.2%
growth [18]: 61.3%
growth [19]: 26.1%

CCCCCCN(CCCCCC)c1ccc(/C=C2/SC(=O)N(c3nc(N4CCCC4)nc(N4CCCC4)n3)C2=O)c(C)c1
growth [1]: 77.3%
growth [2]: 37.5%
growth [3]: 71.5%
growth [4]: 85.7%
growth [5]: 84.7%
growth [6]: 73.2%
growth [7]: 56.7%
growth [8]: 114%
growth [9]: 72.6%
growth [10]: 69.3%
growth [11]: 57.9%
growth [12]: 51.8%
growth [13]: 83.3%
growth [14]: 84.4%
growth [15]: 53.9%
growth [16]: 58.6%
growth [17]: 52.7%
growth [18]: 71.8%
growth [19]: 74.3%

COc1ccc(/C=c2\nc3n(-c4ccccc4)c4nc5c6c(sc5c(=N)n4n-3c2=O)CCCC6)cc1
growth [1]: 104%
growth [2]: 67.2%
growth [3]: 97.4%
growth [4]: 59.9%
growth [5]: 98.4%
growth [6]: 88.8%
growth [7]: 98.4%
growth [8]: 94.9%
growth [9]: 106%
growth [10]: 96.7%
growth [11]: 40.7%
growth [12]: 109%
growth [13]: 42.9%
growth [14]: 84.9%
growth [15]: 87.5%
growth [16]: 70.8%
growth [17]: 74.1%
growth [18]: 91.2%
growth [19]: 102%

Cc1ccc(/C=C/c2c(C(=O)/C=C/c3ccc(C(F)(F)F)cc3)c(C)nc3ccccc23)cc1
growth [1]: -78.3% (active)
growth [2]: -16.6% (active)
growth [3]: -65.4% (active)
growth [4]: -40.5% (active)
growth [5]: -87.8% (active)
growth [6]: -5% (active)
growth [7]: -75.8% (active)
growth [8]: -83.4% (active)
growth [9]: -17.7% (active)
growth [10]: -35.8% (active)
growth [11]: -29.6% (active)
growth [12]: 5.36% (active)
growth [13]: -42.5% (active)
growth [14]: -62.9% (active)
growth [15]: -70.7% (active)
growth [16]: -86.4% (active)
growth [17]: -45.8% (active)
growth [18]: -87.3% (active)
growth [19]: -63.2% (active)

CCOP(=O)(OCC)C1CP(=O)(c2ccccc2)CC(C)=C1Cl (stereo unspecified)
growth [1]: 104%
growth [2]: 93.4%
growth [3]: 90.9%
growth [4]: 95%
growth [5]: 78.1%
growth [6]: 104%
growth [7]: 96.7%
growth [8]: 104%
growth [9]: 92.2%
growth [10]: 63.2%
growth [11]: 102%
growth [12]: 118%
growth [13]: 90.9%
growth [14]: 104%
growth [15]: 96.9%
growth [16]: 103%
growth [17]: 95.1%
growth [18]: 88.9%
growth [19]: 104%

COc1ccc2c(c1)[nH]c(=O)c1c3cccnc3cn21
growth [1]: 9.39% (active)
growth [2]: 17.4%
growth [3]: 62.6%
growth [4]: 28.9%
growth [5]: 37%
growth [6]: 27.3%
growth [7]: -6.51% (active)
growth [8]: 8.85% (active)
growth [9]: 64.5%
growth [10]: 16.2%
growth [11]: 13.7%
growth [12]: 8.6% (active)
growth [13]: 40.5%
growth [14]: 32.7%
growth [15]: 15.6%
growth [16]: -33.6% (active)
growth [17]: 16.5%
growth [18]: 33.1%
growth [19]: 70.8%

COc1cc(C(=O)/C=C/c2c(-c3ccc(F)cc3)nc3sc(C)cn23)cc(OC)c1OC
growth [1]: 39.2%
growth [2]: 7.75% (active)
growth [3]: 6.76% (active)
growth [4]: 38.2%
growth [5]: 44.2%
growth [6]: 40.4%
growth [7]: 32.4%
growth [8]: 57.7%
growth [9]: 21.4%
growth [10]: 32.3%
growth [11]: 35.5%
growth [12]: 41.5%
growth [13]: 50.1%
growth [14]: 66.5%
growth [15]: 32.9%
growth [16]: -88.8% (active)
growth [17]: 23.1%
growth [18]: 25.1%
growth [19]: 12.4%

CC(CN1CCCCC1)C(=O)c1ccccc1 (stereo unspecified)
growth [1]: 104%
growth [2]: 101%
growth [3]: 107%
growth [4]: 99.7%
growth [5]: 112%
growth [6]: 99.9%
growth [7]: 101%
growth [8]: 92.1%
growth [9]: 103%
growth [10]: 98.3%
growth [11]: 107%
growth [12]: 101%
growth [13]: 101%
growth [14]: 101%
growth [15]: 101%
growth [16]: 102%
growth [17]: 104%
growth [18]: 98.3%
growth [19]: 106%

CCCCCCCCCCCCCCCCCCOc1ccccc1CC(=O)OCCC[N+](C)(C)C
growth [1]: 60.5%
growth [2]: 37.4%
growth [3]: 52.7%
growth [4]: 45.9%
growth [5]: -18.2% (active)
growth [6]: 53.2%
growth [7]: 75.4%
growth [8]: 52.1%
growth [9]: 84.7%
growth [10]: 46.3%
growth [11]: 78.7%
growth [12]: 40%
growth [13]: 40.6%
growth [14]: 34.2%
growth [15]: 24.2%
growth [16]: 43.2%
growth [17]: 54.2%
growth [18]: 36.4%
growth [19]: 66.8%

COc1ccc(C2=NN(C(=O)c3cc(OC)c(OC)c(OC)c3)C(c3ccc(Cl)cc3)C2)cc1OC (stereo unspecified)
growth [1]: 7.23% (active)
growth [2]: 4.27% (active)
growth [3]: 63.1%
growth [4]: 47.6%
growth [5]: 22.6%
growth [6]: 37.6%
growth [7]: -4.6% (active)
growth [8]: -3.19% (active)
growth [9]: 54.5%
growth [10]: 6.09% (active)
growth [11]: 9.3% (active)
growth [12]: 15.2%
growth [13]: 21.9%
growth [14]: 29.1%
growth [15]: 24%
growth [16]: 9.51% (active)
growth [17]: 31.1%
growth [18]: 31.3%
growth [19]: 46.1%

Cc1cc(C)c(-c2c(C)cc(C)cc2CBr)c(CBr)c1
growth [1]: 94.9%
growth [2]: 67.7%
growth [3]: 73.5%
growth [4]: 97.9%
growth [5]: 14.8%
growth [6]: 74.2%
growth [7]: 84.7%
growth [8]: 96.4%
growth [9]: 73.9%
growth [10]: 72.5%
growth [11]: 80.6%
growth [12]: 86.3%
growth [13]: 92.3%
growth [14]: 86.2%
growth [15]: 73%
growth [16]: 77.6%
growth [17]: 70.9%
growth [18]: 53%
growth [19]: 86.9%
